FLuc inh: inhibitors of firefly (Photinus pyralis) luciferase; P08659; purified P. pyralis luciferase, luminescence, biochemical; Potency, µM (top dose mostly 115 µM), most hits filed as inhibitors; 2.5% of 76,000 active; AID 1347043; note: nearly all actives have a fitted effect of over 65% in size
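FLuc 10nM, D-luciferin 10uM, ATP 10uM, Mg acetate 10mM, Tris acetate pH 7.5, Tween/BSA; cpd qHTS; enzyme added last; CCD luminescence.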
3T3 cytotox: NIH 3T3 cell cytotoxicity. Potency, µM (highest dose often 96.7 µM), inactives show at the highest dose activity change, negative = cytotoxicity, most hits filed as inhibitors. 4.3% of 94,000 active. NIH 3T3 viability, CellTiter-Glo ATP luminescence, 48-72 h; note: nearly all actives have a fitted effect of over 55% in size
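NIH 3T3 cells at 400 cells/well received 23 nL of compound by pintool and were incubated 48 or 72 h at 37 °C. Viability was read as ATP-coupled CellTiter-Glo luminescence.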
HEK cytotox: cytotoxic compounds in HEK 293 cells; HEK 293 viability, ATP luminescence (CellTiter-Glo), 48-72 h; Potency, µM (series often up to 115 µM), inactives show top-dose activity change, negative = cytotoxicity, hits mostly inhibitors; 6.6% of 94,000 active; AID 1345083; note: nearly all actives have a fitted effect of over 60% in size
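ATP-coupled CellTiter-Glo luminescence served as viability read-out, recorded 10 min after reagent addition at room temperature. HEK 293 cells, 250 cells/well, had been incubated with pintool-transferred compound for 48 or 72 hr at 37 degree Celsius.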
GPT2 inhibitor: blocks human glutamate pyruvate transaminase 2; 0.25% of 100,000 active; Potency, µM (highest dose often 57.7 µM), for the others: at the highest dose activity change, negative = inhibition, actives largely listed as inhibitors; Recombinant GPT2, coupled pyruvate oxidase/HRP Amplex Red fluorescence; Q8TD30; note: nearly all actives have a fitted effect of over 60% in size
Target sequence (Q8TD30 whole entry, looked up): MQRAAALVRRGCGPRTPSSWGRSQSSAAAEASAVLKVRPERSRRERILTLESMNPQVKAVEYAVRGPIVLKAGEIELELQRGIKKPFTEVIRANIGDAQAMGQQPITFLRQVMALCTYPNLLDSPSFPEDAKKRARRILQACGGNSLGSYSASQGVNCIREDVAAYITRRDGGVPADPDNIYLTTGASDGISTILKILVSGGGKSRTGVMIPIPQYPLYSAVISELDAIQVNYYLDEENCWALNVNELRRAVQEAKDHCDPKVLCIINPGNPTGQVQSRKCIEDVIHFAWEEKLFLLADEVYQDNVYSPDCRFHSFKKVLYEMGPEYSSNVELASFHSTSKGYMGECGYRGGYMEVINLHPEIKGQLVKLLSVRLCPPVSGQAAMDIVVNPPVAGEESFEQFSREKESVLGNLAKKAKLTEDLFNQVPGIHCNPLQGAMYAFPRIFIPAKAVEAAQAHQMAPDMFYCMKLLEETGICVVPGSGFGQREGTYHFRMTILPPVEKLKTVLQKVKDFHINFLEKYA
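GPT2 10ng/uL, a-KG 250uM, L-Ala 2mM, HEPES pH7.5 + 0.0001% Tween; 30 min RT. Then Amplex mix (PO/HRP/ThPP), 30 min RT dark, fluorescence. AOA 50uM used as positive control.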
NPR1 antag: human Npr1 receptor antagonism; HEK293 hNpr1 GloSensor cGMP, ANP-stimulated luminescence; Potency, µM (highest dose often 46.3 µM), inactives show top-dose activity change, negative = inhibition, usual class: inhibitors; 1.6% of 76,000 active; P16066; AID 1347048; calls by dose curve; note: nearly all actives have a fitted effect of over 60% in size
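HEK293 cells stably expressing human Npr1 and cGMP GloSensor pGS-40F, loaded 2 h with 2% GloSensor reagent, given compound 30 min at room temperature. Luminescence read before and 20 min after 0.1 nM hNppA.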
* = called active by the depositor; i = inactive; u = inconclusive; x = not tested or not shown; [ ] = another dose, or the depositor's remark. In the library only some 10% were active in any assay of this set; here they are far more common. Unless noted, calls come from the whole dose curve; as a rule, active = well fitted curve in the direction sought with a large enough effect; inconclusive = small, poorly fitted or top-dose-only effect, or another doubt; inactive = no such curve, though single readings can be large; an effect the other way counts as inactive or inconclusive. % is set by controls: 0 for no effect and ±100 for the full control effect; potency is the fitted concentration of half-maximal effect.

SMILES	FLuc inh	3T3 cytotox	HEK cytotox	GPT2 inhibitor	NPR1 antag
CC(C)[C@@H]1CN(S(=O)(=O)c2ccc(Cl)cc2Cl)C[C@H]1N(C)C	i	u	u	i	-6.5%
Cc1c(CN(C)Cc2cccc(C(=O)Nc3ccc(C#N)cc3)c2)cnn1C	i	-29.3%	50.1µM*	i	-12.0%
OCc1cccc(-c2ccc3ncc(Nc4ccccc4Cl)n3n2)c1	22.4µM*	u	89.1µM*	-26.3%[88.5 µM]	-19.7%[70.6 µM]
Cc1ccc(NC(=O)N2CCC3(CCNC(=O)CC3)CC2)cc1F	i	u	11.4%	i	3.0%
Cc1cc(C(F)(F)F)nn1CC(=O)NCC1Cn2cccc2C(=O)N1CC(C)C (stereo not drawn)	i	-19.9%	-8.1%	-12.4%	-5.8%
COc1ccc(-c2ccccc2NC(=O)C2CCCN(Cc3ccccc3O)C2)cc1 (stereo not drawn)	i	u	25.1µM*	3.9%	0.3%
O=C(NC1CCCCCC1)C1CCc2nnc(-c3cccc(C(F)(F)F)c3)n21 (stereo not drawn)	x	u	-24.9%	u	x
COc1ccc(CN2Cc3cc(NC(=O)c4cc(OC)cc(OC)c4)ccc3OC(C)C2=O)cc1 (stereo not drawn)	i	u	20µM*	i	-1.9%
COc1ccc(-c2ccccc2NC(=O)C2CCCN(Cc3ccc(O)c(OC)c3)C2)cc1 (stereo not drawn)	i	u	u	i	-1.5%
CCCNC(=O)N1CC(Oc2ccc(-c3nc(-c4ccccc4)no3)cc2)C1	u	-41.1%	-50.7%	i	0.398µM*
CN(Cc1cccnc1)C1CCCc2ccccc21 (stereo not drawn)	i	u	56.2µM*	i	-0.3%[70.6 µM]
O=C(Cc1c[nH]c2ncc(-c3ccccc3)cc12)NC1CC1	i	89.1µM*	u	u	u
COc1ccc(NC2CCCN(C(=O)c3cc(C(C)=O)n[nH]3)C2)cc1OC (stereo not drawn)	i	3.1%	2.1%	u	-7.0%
O=C(O)c1ccnc(-c2ccnc(NCC(O)c3ccccc3Cl)n2)c1 (stereo not drawn)	31.6µM*	i	i	-3.0%	2.0%
COc1cccc(N2C(=O)NC(=NC3CCCCC3)C23CCN([S+](=O)([O-])c2cccs2)CC3)c1	x	-7.9%	-8.0%	i	x
COCCN(C)C[C@H]1C[C@H](CO)CN(C(=O)c2ccc(SC)cc2)C1	i	-17.5%	-8.8%	-10.8%	1.0%
C=CCNC(=O)N1[C@@H](c2ccccc2)[C@@H](C(=O)OCC)C[C@]12CCCCN(CCOC)C2=O	x	u	-11.3%	x	x
COc1ccc(C2Cn3cnc(C(=O)N4CCC(C(=O)Nc5cc(F)cc(F)c5)CC4)c3CO2)cc1 (stereo not drawn)	u	u	u	-13.1%	u
CNC(=O)c1cc(C2CC2)nc2onc(C3CCN(C(=O)c4ccccc4)CC3)c12	x	-28.3%	-4.1%	x	x
CC(C)C[C@@H]1N[C@H](C(=O)NCc2ccccc2)Cc2c[nH]c3cccc1c23	i	31.6µM*	35.5µM*	-15.0%[88.5 µM]	-17.8%[70.6 µM]
COc1ccc(-c2noc([C@@H]3C[C@H](NCc4cccc(C#N)c4)CN3C)n2)cc1	39.8µM*	u	u	i	-28.5%[70.6 µM]
O=C(O)Cn1ccc2cc(OCC3CCN(C(=O)OC4CCCC4)CC3)cnc21	u	31.6µM*	i	4.2%[88.5 µM]	-2.1%[70.6 µM]
O=C(Nc1cccnc1)c1ccc2c(c1)OCCN(c1cccc(OC(F)(F)F)c1)C2	i	u	28.2µM*	1.9%[88.5 µM]	u
Cc1cc(=O)n(CC(=O)Nc2c(C)cccc2C)c(N(C)Cc2ccccc2)n1	i	u	-26.6%	-2.5%	-0.5%
COc1cccc(-c2ncc3c(n2)OCCN(Cc2ccc(F)cc2F)C3=O)c1F	15.8µM*	-17.4%[138 µM]	u	-11.3%[88.5 µM]	-9.6%[70.6 µM]
SMILES	FLuc inh	3T3 cytotox	HEK cytotox	GPT2 inhibitor	NPR1 antag
Cn1ccnc1CN1CCOc2cc([S+](=O)([O-])Nc3ccccc3)ccc2C1	i	-22.7%[138 µM]	112µM*	0.6%[88.5 µM]	-19.5%[70.6 µM]
COc1ccc(-c2n[nH]c3c2CC(=O)N(CCOc2ccccc2)C3)cc1F	i	u	100µM*	i	-18.3%[70.6 µM]
O=C(Cc1ccccn1)NCCNC(=O)c1ccc(-c2cncnc2)cc1	x	u	89.1µM*	x	x
c1cnn(-c2ccc(-c3n[nH]c(C4CCOCC4)n3)cc2)c1	u	i	1.5%	i	11.1%
C#CCNC(=O)C1CCCN1C(=O)c1cccc(-c2ccccn2)c1 (stereo not drawn)	x	-21.4%[138 µM]	-11.7%[172 µM]	-3.1%[88.5 µM]	x
CCOC(=O)[C@H]1C[C@]2(CCCCN(CCOC)C2=O)N(C(=O)COC(C)=O)[C@H]1c1ccccc1	x	u	-18.5%	x	x
CC(C)CN1C(=O)COC[C@@H]1[C@H](O)c1ccc(NC(=O)c2ccc3c(c2)OCO3)cc1	63.1µM*	-12.5%[138 µM]	-21.8%[172 µM]	i	-0.9%[70.6 µM]
c1csc(CN2Cc3[nH]cnc3C[C@H]2c2nc(-c3ccncc3)no2)c1	i	u	u	i	-27.8%[70.6 µM]
CC(C)(Oc1nn(Cc2cccc(Cl)c2)c2ccccc12)C(=O)NC1CCOCC1	i	u	89.1µM*	-10.7%[88.5 µM]	-25.8%[70.6 µM]
COC1CN(c2cccc(F)c2)C12CCN(C(=O)NCCc1ccccc1)CC2 (stereo not drawn)	i	u	50.1µM*	3.7%	2.6%
CCOC(=O)CCCOc1cccn2c(=O)c(-c3cc(C)n(-c4ccc(Cl)cc4)n3)c(C)nc12	i	-11.1%	-21.3%	i	0.1%
CCn1cc(-c2ccccc2)cc1C(=O)NC1CCCC1	i	-19.7%	-14.7%	0.6%	-10.3%
O=[S+]([O-])(NC1CCN(Cc2cccc(-c3ccc(F)c(F)c3)c2)CC1)c1cccs1	x	u	35.5µM*	x	x
COc1cccc(-c2ccc(C(=O)N3CCC(N[S+](=O)([O-])c4cccc(C(F)(F)F)c4)CC3)cc2)c1	x	u	11.2µM*	-4.0%	x
Cc1ccc(-c2cc3c(=O)n(CCNC(=O)c4cc(C5CC5)[nH]n4)ccn3n2)c(C)c1	1.26µM*	-25.6%	u	i	u
CC(=O)c1cccc(NC(=O)c2cc3c(n2C)CCN(Cc2cccc(F)c2)C3)c1	u	-28.4%	u	4.3%	4.7%
CSc1ccc(NC(=O)N2CCC(N(CCC(C)C)C3CCOCC3)CC2)cc1	u	-16.0%	u	-3.3%	-1.6%
Cc1noc(C)c1-c1cc2c(cc(C)n2C)c(-c2cnn(C)c2)n1	i	39.8µM*	u	-11.1%[88.5 µM]	-1.3%[70.6 µM]
O=C(c1nc2sccn2c1-c1ccccc1)N1CCOCC1	x	3.9%[138 µM]	-6.4%[172 µM]	i	x
